Source: PubChem BioAssay (NCI)
This is part of a sample that, as a whole, favours compounds with a hit. Of some 83,000 tested, about 20% had one in any assay.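 Results are percent growth after 48 hours of single-concentration exposure. 100 means growth as in untreated cells, lower positive values show inhibition; negative values down to -100 show cell death.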 Unmarked numbers belong to inactive results. Activity calls are given as the source filed them. The calls were made as follows: active = growth percent below 10; inactive = the rest.

How the values were obtained:
Experiment in all cases: NCI-60 one-dose screen, 48 h (100 = growth as untreated, 0 = no growth, -100 = all killed)
Conditions in all cases: 10 µM
NCI-H23 lung = test system: NCI-H23 lung
NCI-H226 lung = test system: NCI-H226 lung
NCI-H322M lung = test system: NCI-H322M lung
HOP-62 NSCLC = test system: HOP-62 NSCLC
NCI-H460 lung = test system: NCI-H460 lung
HOP-92 NSCLC = test system: HOP-92 NSCLC
NCI-H522 lung = test system: NCI-H522 lung
A549/ATCC NSCLC = test system: A549/ATCC NSCLC
786-0 renal = test system: 786-0 renal
COLO 205 colon = test system: COLO 205 colon

| Compound | growth (NCI-H23 lung) | growth (NCI-H226 lung) | growth (NCI-H322M lung) | growth (HOP-62 NSCLC) | growth (NCI-H460 lung) | growth (HOP-92 NSCLC) | growth (NCI-H522 lung) | growth (A549/ATCC NSCLC) | growth (786-0 renal) | growth (COLO 205 colon) |
| --- | --- | --- | --- | --- | --- | --- | --- | --- | --- | --- |
| CC(=O)/C(=C\c1ccc(Cl)cc1)c1ccccc1 | 20.1% | 8.66% (active) | 49.1% | 32% | 6.31% (active) | -0.736% (active) | -1.57% (active) | 17.1% | 22.9% | -40.5% (active) |
| CCOc1cc(Br)c(C(C)NC(=O)c2cccc(OC)c2)cc1OCC (stereo not given) | 79.7% | 89.2% | 94.3% | 87.3% | 78.1% | 8.9% (active) | 83.6% | 76.6% | 68.1% | 23.8% |
| O=S(=O)(NC1c2ccccc2Oc2ccccc21)c1ccccc1 | 98% | 95.3% | 91.6% | 90.1% | 107% | 63.8% | 31.3% | 98.4% | 82.1% | 95.6% |
| Cc1ccc(-c2cc(-c3cccc(Nc4ccnc5cc(Cl)ccc45)c3)nc3nc(N)[nH]c(=O)c23)cc1 | 100% | 96.6% | 91.3% | 113% | 110% | 14.6% | 21% | 102% | 94.9% | 125% |
| O=C(CCc1ccccc1)N1CCN(C(=O)CCc2ccccc2)CC1 | 101% | 99.3% | 95.2% | 105% | 114% | 84.1% | 98.3% | 99.9% | 94.6% | 102% |
| CC(C)OP(=O)(O)c1ncc(-c2ccc(C(F)(F)F)cc2)c(NC2CCCCCC2)n1 | 62.6% | 74.1% | 91.1% | 70.5% | 41.5% | 22.8% | 48.8% | 49.2% | 81.6% | 61% |
| COc1cc(-c2n/c(=C\c3c(O)[nH]c4ccccc34)cc3c2=Nc2ccccc2-3)cc(OC)c1OC | 22.9% | 22% | 47.3% | 41.4% | 3.31% (active) | 22.9% | -7.72% (active) | 9.21% (active) | 16.7% | -49.2% (active) |
| CC(C)/C(=N/O)c1ccccc1 | 103% | 104% | 133% | 116% | 120% | 91.3% | 90.8% | 111% | 88.2% | 115% |
| O=C(Nc1cccc(Cl)c1)OCC(COC(=O)Nc1cccc(Cl)c1)(COC(=O)Nc1cccc(Cl)c1)[N+](=O)[O-] | 22.9% | 66.4% | 45.8% | 41.8% | 17.9% | 18.6% | 27.4% | 26.2% | 32.8% | 35.5% |
| COc1c(C)c(C)c(OC)c2c1[nH]c(=O)c1c3cccnc3cn21 | 103% | 99% | 153% | 92.6% | 104% | 102% | 98.4% | 114% | 114% | 118% |
| CCCCOCCOCCOCc1cc2c(cc1Br)OCO2 | 99.3% | 97.4% | 91.8% | 92.7% | 111% | 85% | 80.4% | 91.2% | 100% | 107% |
| CCC1(C)OC(=O)NC1=O (stereo not given) | 96% | 93.1% | 105% | 71.1% | 111% | 93.2% | 84.5% | 79.2% | 99.6% | 103% |
| COc1ccc(Cn2cc3c(c2-c2cc(OC)c(OC)c(OC)c2)CCc2cnoc2-3)cc1[N+](=O)[O-] | 26.1% | 47.5% | 26.7% | 56.6% | 7.93% (active) | 64% | 46.2% | 34% | 34.3% | 1.15% (active) |
| O=C(O)c1cc(C(F)(F)F)cc(C(F)(F)F)c1 | 101% | 111% | 102% | 103% | 107% | 121% | 102% | 101% | 93.7% | 113% |
| NC(=O)C12C(=O)NC(=O)C1(C(=O)O)C21CCCC1 (stereo not given) | 109% | 110% | 104% | 110% | 117% | 102% | 111% | 99% | 101% | 115% |
| CCOc1ccc2c(c1)CC[C@@H]1[C@@H]2CC[C@]2(C)[C@@H](O)[C@@H](O)C[C@@H]12 | 106% | 85.7% | 91.4% | 114% | 100% | 122% | 119% | 80.3% | 101% | 112% |
| COc1ccc(Cn2cc3c(c2-c2cc(OC)c(OC)c(OC)c2)CCc2cnoc2-3)cc1N | 15.8% | 12.7% | 14.9% | 47.4% | -9.29% (active) | 80.8% | 32.3% | 28.5% | 15.8% | -29.1% (active) |
| COc1ccc(C(=O)/C=C/c2cc(-c3ccc(OC)c(OC)c3)n[nH]2)cc1OC | 8.17% (active) | 58% | -13.5% (active) | -33.5% (active) | -42.2% (active) | -59.3% (active) | -89.4% (active) | -12.8% (active) | -64.2% (active) | -60.7% (active) |
| O=NN(CCCl)C(=O)Nc1ccc(NC(=O)N(CCCl)N=O)cc1 | 107% | 96.5% | 112% | 105% | 88.7% | 84.8% | 114% | 82.8% | 61.3% | 105% |
| Cc1nc(N)sc1Sc1nc2ccc(Cl)cc2c(=O)n1-c1ccc(Oc2ccccc2)cc1 | 74% | 86.4% | 111% | 116% | 82% | 74.4% | 85.3% | 70.2% | 68.5% | 102% |
| CCOc1nc(-c2ccccc2)cc2c(O)c(C(=O)NCCCO)[nH]c(=O)c12 | 103% | 94.7% | 106% | 91.1% | 110% | 66% | 77.4% | 106% | 106% | 118% |
| CCCCCCCCCCSC(=N)N (tested in a mixture with another compound) | 80% | 94.2% | 105% | 77.3% | 52.5% | 41.8% | 53.7% | 75.3% | 52.4% | -59.2% (active) |
| O=C1/C(=C/c2ccc(O)cc2)CSc2ccc(Cl)cc21 | 91.3% | 82.2% | 92.3% | 90.9% | 96.5% | 75.6% | -26.2% (active) | 86.7% | 85.5% | 108% |
| COc1cc(N=C2C(=O)N(Cc3ccccc3)c3ccccc32)cc(OC)c1OC | 89.9% | 88.3% | 108% | 101% | 103% | 35.6% | 75% | 103% | 103% | 114% |
| COc1ccc(-c2nsc3c2NC(=O)CC3c2ccc(Cl)cc2)cc1 (stereo not given) | 83.9% | 84.4% | 83.5% | 92.6% | 94.8% | 73.3% | 68.1% | 76.6% | 84.2% | 93.8% |
| Cc1cc(Cl)ccc1Nc1nc(C(F)(F)F)ccc1C(=O)N/N=C/c1ccccc1Cl | 16.9% | -12.4% (active) | 9.54% (active) | -6.31% (active) | 5.74% (active) | -1.9% (active) | -2.69% (active) | 13.5% | -40.1% (active) | 4.36% (active) |
| C[C@@H]1C(=O)N(C[C@H](Cc2ccccc2)NC(=O)OCc2ccccc2)[C@]1(Cc1ccccc1)C(=O)OCc1ccccc1 | 34.3% | 48.5% | 72.4% | 70.9% | 34.9% | 51.2% | 28.9% | 20.8% | 58.3% | 7.23% (active) |
| CCOC(=O)/C(C#N)=C(/C)C1CC1 | 109% | 95.7% | 112% | 98.5% | 104% | 86% | 110% | 99.7% | 103% | 108% |
